# Sampled rows, rich in hits. Any-hit rate of the full collection: about 12%.
# G9a inh = qHTS Assay for Inhibitors of Histone Lysine Methyltransferase G9a | Histone-lysine N-methyltransferase EHMT2 (Homo sapiens), Q96KQ7 | G9a H3K9 monomethylation, AlphaScreen, 2 h | Potency, µM (doses to about 102 µM), without a hit: top-dose activity, negative = inhibition, hits mostly inhibitors | 350,000 compounds, 8.8% hits | AID 504332, 2011; note: % is set by controls: 0 for no effect and ±100 for the full control effect; nearly all actives have a fitted effect of over 75% in size
#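 G9a (20 nM) preincubated 15 min RT with compounds, then 500 nM biotinylated H3K9 peptide and 20 uM SAM added; 2 h RT reaction. Monomethyl-H3K9 product detected by AlphaScreen with anti-H3K9me1 antibody, streptavidin donor and anti-rabbit IgG acceptor beads.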
# PLK1 PBD block = qHTS for Inhibitors of PLK1-PDB (polo-like kinase 1 - polo-box domain): Primary Screen; Plk1 PBD binding of FITC phosphopeptide, fluorescence polarization; Serine/threonine-protein kinase PLK1 (Homo sapiens), P53350; 360,000 compounds, 2.8% hits; AID 720504, 2013; Potency, µM, for inactives: max response, negative = inhibition, hits mostly inhibitors; note: series mostly up to about 57 µM; % is set by controls: 0 for no effect and ±100 for the full control effect; nearly all actives have a fitted effect of over 65% in size
# JMJD2A Tudor inh = qHTS Assay for Inhibitors of JMJD2A-Tudor Domain; Lysine-specific demethylase 4A (Homo sapiens), O75164; AlphaScreen JMJD2A-Tudor / H3K4me3 peptide binding; Potency, µM (top dose mostly 114 µM), without a hit: top-dose activity change, negative = inhibition, most hits filed as inhibitors; 390,000 compounds, 4.4% hits; AID 504339, 2011; note: % is set by controls: 0 for no effect and ±100 for the full control effect; nearly all actives have a fitted effect of over 50% in size
# HP1b chromo inh = HTS for Inhibitors of HP1-beta Chromodomain Interactions with Methylated Histone Tails. AlphaScreen HP1-beta / biotin-H3K9me3 peptide binding. AID 540317, 2011. Potency, µM (titrated, usually from 114 µM), for inactives: at the highest dose activity change, negative = inhibition, hits mostly inhibitors. 390,000 compounds, 0.56% hits. Chromobox protein homolog 1 (Homo sapiens), P83916; note: nearly all actives have a fitted effect of over 70% in size
#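 AlphaScreen: HP1-beta (50 nM) preformed 30 min with biotin-H3(1-18)K9me3 peptide (50 nM) in PBS pH 7.4, 0.01% Tween-20. Compound added for 30 min at RT, then streptavidin donor/nickel chelate acceptor beads (10 ug/mL) for 30 min.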
# Sfp PPTase inh = qHTS Assay for Inhibitors of Bacillus subtilis Sfp phosphopantetheinyl transferase (PPTase); 310,000 compounds, 3.5% hits; 4'-phosphopantetheinyl transferase ffp (Bacillus subtilis), Q9F4F7; Potency, µM, inactives show largest response in the series, negative = inhibition, usual class: inhibitors; Biochemical Sfp PPTase activity, qHTS;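 note: the enzyme is Sfp with the accession as filed and its product quenches rhodamine fluorescence; 0% = enzyme reaction without inhibitor and -100% = no enzyme wells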
#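 Compounds were incubated with enzyme (final 15 nM) for 15 min at room temperature before substrate addition started the reaction. Fluorescence at 525 nm excitation, 598 nm emission was recorded immediately and after 30 minutes.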
# BAZ2B block = qHTS Assay for Inhibitors of BAZ2B | Bromodomain adjacent to zinc finger domain protein 2B (Homo sapiens), Q9UIF8 | AlphaScreen BAZ2B-H3K14Ac peptide displacement | Potency, µM (series often up to 114 µM), inactives show at the top dose activity change, negative = inhibition, most hits filed as inhibitors | 360,000 compounds, 4.4% hits | AID 504333, 2011; note: % is set by controls: 0 for no effect and ±100 for the full control effect; nearly all actives have a fitted effect of over 60% in size
#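 BAZ2B 50 nM plus b-H3(5-23)K14Ac 50 nM, PBS pH 7.4/0.01% Tween-20, 30 min RT; compound added (max 110 uM), 30 min RT; streptavidin donor/Ni-chelate acceptor beads 10 ug/mL final, 20 min dark; AlphaScreen read.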
# Active calls of the source: *; ? = inconclusive; . = no result shown; [ ] = remark or other dose. Calls come from the whole dose curve; as a rule, active = well fitted curve in the direction sought with a large enough effect; inconclusive = small, poorly fitted or top-dose-only effect, or another doubt; inactive = no such curve, though single readings can be large; an effect the other way counts as inactive or inconclusive. Potency is the fitted concentration of half-maximal effect.
SMILES,G9a inh,PLK1 PBD block,JMJD2A Tudor inh,HP1b chromo inh,Sfp PPTase inh,BAZ2B block
COc1ccc(NC(=S)NC(NC(=O)CCl)C(Cl)(Cl)Cl)c([N+](=O)[O-])c1 (stereo not given),25µM*,12µM*,?,?,25µM*,?
CN(C)c1ccc(C(CNS(=O)(=O)c2ccc(F)cc2)N2CCOCC2)cc1 (stereo not given),-18%[59 µM],.,-31%,10%,.,-32%
O=C(O)CSc1c2ccccc2cc2ccccc12,37%,27µM*,?,34%,7%,-25%
O=C(NCc1ccco1)c1ccccc1NS(=O)(=O)c1cccs1,?,-9%,-22%,20%,4%,-4%
Cc1ccc(NCC(=O)N=Nc2c(O)[nH]c3ccc([N+](=O)[O-])cc23)cc1,.,-22%,-25%,41%,-51%,-15%
COCCn1nnnc1C(c1cccc(C(F)(F)F)c1)N1CCN(Cc2ccccc2)CC1 (stereo not given),50µM*,-3%,-29%,5%,0%,?
O=C1OCCC1Sc1nnc2c(n1)[nH]c1ccccc12 (stereo not given),.,.,-10%,20%,.,.
Cc1cc2c(cc1NC(=O)c1ccc(C(C)(C)C)cc1)n(C)c(=O)c(=O)n2C,1%[59 µM],.,-12%,12%,.,-2%
COc1ccccc1CCNC(=O)CSc1nc(-c2ccco2)cc(C(F)(F)F)n1,-15%,-4%,15%,51%,-13%,13%
CCN1C(=O)/C(=C2\SC(=S)N(NC(=O)c3cccnc3)C2=O)c2ccccc21,40µM*,-2%,?,-14%,-11%,?
Cc1c(C)n(C)c2ccc(C(=O)NCCCN(C)C3CCCCC3)cc12,50µM*,-8%,?,1%,-14%,25µM*
CC(C)(C)c1ccc(S(=O)(=O)NNC(=O)c2cc3ccccc3[nH]2)cc1,?,-16%,?,5%,3%,-15%
CCc1ccccc1N1C(=O)CC(N2CCc3ccccc32)C1=O (stereo not given),?,-7%,-2%,35%,17%,-23%
COc1ccc(/C=N/N2CCN(c3ccccc3)CC2)cc1Br,-7%,7%,-8%,18%,10%,4%
CC(C)CNC(=O)NC1(C(F)(F)F)Oc2ccccc2O1,?,1%,-4%,35%,15%,0%
CCOC(=O)COc1ccccc1C1C(C(=O)OC)=C(C)NC2=C1C(=O)c1ccccc12 (stereo not given),13µM*,.,40µM*,?,.,40µM*
N#CCC(=O)N1CCn2c1nc1ccccc12,-33%[59 µM],-8%,-11%,26%,12%,-4%
CCOc1ccccc1NC(=O)C(C)n1nnc2sc3c(c2c1=O)CCCC3 (stereo not given),26%[59 µM],.,-29%,59%,.,3%
O=C1CN(C(=S)Nc2ccccc2Cl)CCN1,45µM*,-21%,-8%,39%,45µM*,-28%
O=C(CCc1nc2ccccc2c(=O)[nH]1)Nc1ccc(N2CCCCC2)cc1,-40%,0%,-9%,5%,-6%,?
CN1C(C(=O)c2ccccc2)=C(OC(=O)c2ccc(Br)cc2)c2ccccc2S1(=O)=O,?,.,-35%,13%,.,-29%
CCN(CC)c1ccc(C(=O)OCC(=O)N2CCN(c3ccccc3)CC2)cc1,-40%,-2%,4.5µM*,12%,9%,-37%
Cc1onc(-c2c(F)cccc2Cl)c1C(=O)Nc1ccc(OC(C)C)cc1,-18%[59 µM],.,-4%,24%,.,2%
O=C(Nc1cccc2ccccc12)c1ccccc1,17%,-1%,-2%,17%,15%,-1%

# Source: PubChem BioAssay
